Among the data in the supplement of paper PMC10849652 are log2 fold change values, retold here.

Of roughly 8,800 targets only a part is listed; those with a hit were picked by preference. About 0.5% of all pairs of compound and target were hits. A number with no mark means an inactive call.

Sequence of UniProt P18031 (P18031 whole entry, looked up): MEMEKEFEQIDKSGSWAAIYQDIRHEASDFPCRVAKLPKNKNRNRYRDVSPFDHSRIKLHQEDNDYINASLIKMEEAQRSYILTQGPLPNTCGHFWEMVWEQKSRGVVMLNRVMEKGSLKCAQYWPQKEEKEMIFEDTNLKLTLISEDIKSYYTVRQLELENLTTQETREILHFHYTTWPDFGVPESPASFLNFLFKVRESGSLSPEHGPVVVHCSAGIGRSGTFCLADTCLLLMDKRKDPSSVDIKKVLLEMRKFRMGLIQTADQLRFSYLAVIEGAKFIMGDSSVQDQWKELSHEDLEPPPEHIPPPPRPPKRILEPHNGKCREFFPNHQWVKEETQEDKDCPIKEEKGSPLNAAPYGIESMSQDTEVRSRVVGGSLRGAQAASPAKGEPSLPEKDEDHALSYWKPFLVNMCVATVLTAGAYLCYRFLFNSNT
Sequence of UniProt Q9Y244 (Q9Y244 whole entry, looked up): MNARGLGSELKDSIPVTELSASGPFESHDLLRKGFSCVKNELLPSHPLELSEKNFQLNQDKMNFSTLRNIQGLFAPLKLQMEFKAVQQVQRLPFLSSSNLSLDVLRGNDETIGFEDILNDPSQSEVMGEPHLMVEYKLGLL
Sequence of UniProt O00459 (O00459 whole entry, looked up): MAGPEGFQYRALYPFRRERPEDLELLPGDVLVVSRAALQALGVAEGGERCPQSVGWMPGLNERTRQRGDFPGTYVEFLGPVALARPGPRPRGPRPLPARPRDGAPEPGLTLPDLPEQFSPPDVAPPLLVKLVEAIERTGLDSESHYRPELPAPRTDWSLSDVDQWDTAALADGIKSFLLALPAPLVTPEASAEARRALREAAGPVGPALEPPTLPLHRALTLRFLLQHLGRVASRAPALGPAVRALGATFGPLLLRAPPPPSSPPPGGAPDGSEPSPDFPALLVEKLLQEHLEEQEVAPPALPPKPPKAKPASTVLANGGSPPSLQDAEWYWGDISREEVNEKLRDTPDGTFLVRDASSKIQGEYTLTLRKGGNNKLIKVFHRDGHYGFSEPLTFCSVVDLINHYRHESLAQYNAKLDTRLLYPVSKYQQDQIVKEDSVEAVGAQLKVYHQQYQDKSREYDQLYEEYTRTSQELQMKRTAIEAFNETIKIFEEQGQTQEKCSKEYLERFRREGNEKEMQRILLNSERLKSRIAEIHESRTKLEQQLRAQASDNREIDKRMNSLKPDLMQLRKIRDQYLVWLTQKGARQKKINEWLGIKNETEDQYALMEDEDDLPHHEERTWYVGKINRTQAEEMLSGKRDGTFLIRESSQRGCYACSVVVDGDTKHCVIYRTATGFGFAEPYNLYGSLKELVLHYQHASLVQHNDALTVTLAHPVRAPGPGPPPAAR
Sequence of UniProt Q16877 (Q16877 whole entry, looked up): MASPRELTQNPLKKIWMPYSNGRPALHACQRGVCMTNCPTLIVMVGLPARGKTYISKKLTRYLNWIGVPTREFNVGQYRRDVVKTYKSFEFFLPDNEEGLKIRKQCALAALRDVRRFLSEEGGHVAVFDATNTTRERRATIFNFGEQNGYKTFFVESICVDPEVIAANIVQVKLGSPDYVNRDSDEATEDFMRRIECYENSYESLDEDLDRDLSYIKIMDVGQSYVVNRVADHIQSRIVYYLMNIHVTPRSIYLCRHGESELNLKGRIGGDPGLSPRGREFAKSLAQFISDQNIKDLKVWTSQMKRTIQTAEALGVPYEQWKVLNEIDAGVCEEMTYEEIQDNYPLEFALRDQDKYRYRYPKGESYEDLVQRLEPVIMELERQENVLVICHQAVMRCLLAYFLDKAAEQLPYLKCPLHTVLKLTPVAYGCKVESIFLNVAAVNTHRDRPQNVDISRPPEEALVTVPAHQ
Sequence of UniProt Q9H4Z3 (Q9H4Z3 whole entry, looked up): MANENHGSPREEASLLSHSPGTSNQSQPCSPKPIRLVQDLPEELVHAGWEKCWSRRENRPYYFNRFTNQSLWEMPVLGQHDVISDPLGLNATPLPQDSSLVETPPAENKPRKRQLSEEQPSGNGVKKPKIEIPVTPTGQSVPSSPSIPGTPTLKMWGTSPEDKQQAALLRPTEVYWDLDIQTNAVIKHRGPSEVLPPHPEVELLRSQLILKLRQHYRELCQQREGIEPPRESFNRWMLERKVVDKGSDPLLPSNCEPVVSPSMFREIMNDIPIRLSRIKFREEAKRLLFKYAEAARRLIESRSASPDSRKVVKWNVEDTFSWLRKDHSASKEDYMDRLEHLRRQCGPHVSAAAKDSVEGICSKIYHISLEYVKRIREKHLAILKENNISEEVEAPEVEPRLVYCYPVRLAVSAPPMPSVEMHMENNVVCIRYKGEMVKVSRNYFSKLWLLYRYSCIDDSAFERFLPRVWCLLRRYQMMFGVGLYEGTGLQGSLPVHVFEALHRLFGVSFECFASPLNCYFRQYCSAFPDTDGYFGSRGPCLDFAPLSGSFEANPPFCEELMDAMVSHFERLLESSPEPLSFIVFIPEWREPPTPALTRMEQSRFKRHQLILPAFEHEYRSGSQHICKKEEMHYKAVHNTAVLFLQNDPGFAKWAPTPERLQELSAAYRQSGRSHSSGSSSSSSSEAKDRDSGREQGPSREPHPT
Sequence of UniProt Q9UNP9 (Q9UNP9 whole entry, looked up): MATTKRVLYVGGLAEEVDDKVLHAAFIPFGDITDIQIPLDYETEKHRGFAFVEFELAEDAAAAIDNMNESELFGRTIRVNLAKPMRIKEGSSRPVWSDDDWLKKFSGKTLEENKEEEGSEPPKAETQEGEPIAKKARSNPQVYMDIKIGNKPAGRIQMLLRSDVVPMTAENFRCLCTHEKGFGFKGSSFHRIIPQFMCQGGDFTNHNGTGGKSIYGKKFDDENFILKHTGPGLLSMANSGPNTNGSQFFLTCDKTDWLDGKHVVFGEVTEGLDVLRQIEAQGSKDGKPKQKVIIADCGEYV
Sequence of UniProt P31323 (P31323 whole entry, looked up): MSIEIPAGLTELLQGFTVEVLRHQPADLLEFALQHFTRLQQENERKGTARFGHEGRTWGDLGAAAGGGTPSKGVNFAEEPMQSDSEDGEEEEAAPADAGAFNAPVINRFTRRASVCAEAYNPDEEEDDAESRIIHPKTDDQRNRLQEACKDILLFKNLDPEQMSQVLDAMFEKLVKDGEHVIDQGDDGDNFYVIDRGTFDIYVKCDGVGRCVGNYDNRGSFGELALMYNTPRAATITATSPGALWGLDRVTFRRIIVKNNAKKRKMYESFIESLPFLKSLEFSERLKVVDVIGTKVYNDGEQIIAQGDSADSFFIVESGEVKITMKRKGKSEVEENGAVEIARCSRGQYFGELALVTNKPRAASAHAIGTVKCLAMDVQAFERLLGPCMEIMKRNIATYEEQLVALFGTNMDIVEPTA
Sequence of UniProt Q9H2H8 (Q9H2H8 whole entry, looked up): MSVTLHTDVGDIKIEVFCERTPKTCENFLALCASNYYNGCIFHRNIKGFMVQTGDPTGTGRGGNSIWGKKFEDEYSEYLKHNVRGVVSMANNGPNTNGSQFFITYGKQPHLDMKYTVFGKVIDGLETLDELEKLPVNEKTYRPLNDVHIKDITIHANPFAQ
Sequence of UniProt Q16875 (Q16875 whole entry, looked up): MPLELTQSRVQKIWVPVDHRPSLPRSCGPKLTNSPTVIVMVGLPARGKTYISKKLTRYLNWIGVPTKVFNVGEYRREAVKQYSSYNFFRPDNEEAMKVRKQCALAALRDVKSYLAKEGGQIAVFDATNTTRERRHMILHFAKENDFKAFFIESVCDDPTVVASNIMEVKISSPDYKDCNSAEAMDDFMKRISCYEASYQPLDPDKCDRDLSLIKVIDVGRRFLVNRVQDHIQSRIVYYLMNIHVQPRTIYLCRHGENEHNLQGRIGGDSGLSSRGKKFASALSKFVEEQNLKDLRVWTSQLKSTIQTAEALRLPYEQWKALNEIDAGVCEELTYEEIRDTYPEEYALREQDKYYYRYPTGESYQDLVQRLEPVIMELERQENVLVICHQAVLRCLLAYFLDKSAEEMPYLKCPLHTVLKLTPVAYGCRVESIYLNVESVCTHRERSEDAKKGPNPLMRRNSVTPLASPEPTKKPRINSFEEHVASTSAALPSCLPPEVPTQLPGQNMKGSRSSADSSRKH
Sequence of UniProt P48426 (P48426 whole entry, looked up): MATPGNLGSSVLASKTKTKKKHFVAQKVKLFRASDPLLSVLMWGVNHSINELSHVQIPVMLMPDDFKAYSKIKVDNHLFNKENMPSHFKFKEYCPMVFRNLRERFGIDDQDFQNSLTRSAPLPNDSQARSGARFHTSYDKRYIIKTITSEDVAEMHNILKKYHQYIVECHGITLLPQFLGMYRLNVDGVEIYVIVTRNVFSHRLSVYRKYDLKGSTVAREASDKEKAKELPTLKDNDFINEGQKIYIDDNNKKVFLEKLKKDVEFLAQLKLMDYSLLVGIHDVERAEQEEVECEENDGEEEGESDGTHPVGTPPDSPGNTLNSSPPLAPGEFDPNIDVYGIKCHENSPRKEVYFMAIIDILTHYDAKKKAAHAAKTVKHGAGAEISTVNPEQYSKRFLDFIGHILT
Sequence of UniProt Q8NAV1 (Q8NAV1 whole entry, looked up): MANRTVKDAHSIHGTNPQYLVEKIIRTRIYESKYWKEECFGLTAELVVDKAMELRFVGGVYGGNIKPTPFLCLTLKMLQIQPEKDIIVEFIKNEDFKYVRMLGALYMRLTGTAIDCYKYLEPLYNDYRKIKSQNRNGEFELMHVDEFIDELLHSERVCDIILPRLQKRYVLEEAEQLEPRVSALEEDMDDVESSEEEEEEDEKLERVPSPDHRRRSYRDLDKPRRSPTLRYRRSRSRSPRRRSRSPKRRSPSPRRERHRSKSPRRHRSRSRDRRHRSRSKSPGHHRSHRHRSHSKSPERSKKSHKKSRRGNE
Sequence of UniProt O00264 (O00264 whole entry, looked up): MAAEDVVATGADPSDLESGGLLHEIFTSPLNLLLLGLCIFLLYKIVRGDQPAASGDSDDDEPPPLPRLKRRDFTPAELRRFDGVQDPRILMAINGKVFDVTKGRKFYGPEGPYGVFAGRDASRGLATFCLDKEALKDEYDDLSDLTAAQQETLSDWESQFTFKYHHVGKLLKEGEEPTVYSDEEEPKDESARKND

Compound in the experiment: CC[C@@H]1C(=O)N(C)c2cnc(Nc3ccc(C(=O)NC4CCN(C)CC4)cc3OC)nc2N1C1CCCC1
Kind of experiment: log2 fold change, soluble protein after heating vs DMSO (PISA); higher = thermal stabilisation; K562 lysate, 10 uM; active = over 0.2 and 3.5 SD of the protein, either way, in both replicates (recomputed). Put shortly: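 A 30 min treatment with 10 μM compound was applied to crude K562 extract at 1 mg/mL protein in PBS pH 7.4 with 1 mM MgCl2. Heating for 3 min spanned 48°C-58°C, after which aliquots were pooled, adjusted to 0.5% NP-40 at 4°C and spun at 21,000xg for 90 min. TMTpro 16plex LC-MS/MS of the supernatant, with channel sums equalised, gave values recorded as log-two fold change in thermal stability against solvent controls, from duplicates.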
For the target PCIF1 (UniProt Q9H4Z3), the log2 fold change was 0.023.
Take PEF1 (UniProt Q9UBV8): the log2 fold change is 0.033.
For the target PMPCA (UniProt Q10713), the log2 fold change is -0.039.
Take PPP4R2 (UniProt Q9NY27): the log2 fold change was 0.057.
As to PLXNB2 (UniProt O15031), the log2 fold change is 0.051.
With PIK3R1 (UniProt P27986), the log2 fold change is 0.172.
In the case of PTGR2 (UniProt Q8N8N7), the log2 fold change is 0.056.
The figure for PFKFB4 (UniProt Q16877) is 0.015; for PFAS (UniProt O15067) it is -0.048.
In the case of PRKAR2B (UniProt P31323), the log2 fold change was -0.028.
On to PGRMC1 (UniProt O00264), for which the log2 fold change was 0.015.
As to PPP3CA isoform 2 (UniProt Q08209), the log2 fold change is 0.046.
In the case of PUM1 isoform 3 (UniProt Q14671) it was 0.031.
On to PPP1R14C (UniProt Q8TAE6), for which the log2 fold change was -0.084.
On to PRKCB isoform 2 (UniProt P05771), for which the log2 fold change is -0.01.
For PIP4K2A (UniProt P48426), the log2 fold change is 0.31 (active).
Consider POLR2B (UniProt P30876), for which the log2 fold change is -0.049.
As for PPP2R3C (UniProt Q969Q6), the log2 fold change was -0.244.
On to PFKFB3 isoform 4 (UniProt Q16875), for which the log2 fold change is -0.003.
In the case of PCF11 (UniProt O94913), the log2 fold change is 0.02.
The figure for PRPF38A (UniProt Q8NAV1) is -0.029; for POMP (UniProt Q9Y244) it is 0.039.
On to PRKD2 isoform 3 (UniProt Q9BZL6), for which the log2 fold change is -0.358 (active).
As for PPIE (UniProt Q9UNP9), the log2 fold change was 0.044.
For POLR2F (UniProt P61218), the log2 fold change is -0.043.
As to PWP1 (UniProt Q13610), the log2 fold change was -0.032.
In the case of PLEKHA5 isoform 6 (UniProt Q9HAU0), the log2 fold change is -0.005.
On to PHKB isoform 3 (UniProt Q93100), for which the log2 fold change was 0.022.
On to PRKCSH (UniProt P14314), for which the log2 fold change is 0.007.
The figure for PIK3R2 (UniProt O00459) is 0.128; for PITRM1 isoform 2 (UniProt Q5JRX3) it is -0.018; for PIKFYVE (UniProt Q9Y2I7) it is -0.036.
As to PPIL3 (UniProt Q9H2H8), the log2 fold change is -0.004.
As to PTPN1 (UniProt P18031), the log2 fold change is -0.029.
As for PPME1 isoform 4 (UniProt Q9Y570), the log2 fold change was -0.006.
The figure for PPM1H (UniProt Q9ULR3) is 0.103.
In the case of PRPF6 (UniProt O94906), the log2 fold change is -0.057.
Take PRRC2A (UniProt P48634): the log2 fold change is 0.107.
On to PHKA1 (UniProt P46020), for which the log2 fold change was 0.044.
